# Screening data from PubChem.
# GRK2 inh – inhibitors of human GRK2 displacing RNA aptamer; AID 488847; P25098; inhibition of aptamer binding, % at 10 µM; hit rate 0.59% among 330,000; bead flow cytometry, FAM-aptamer displacement from GRK2;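 active = inhibition of aptamer binding above 40%, roughly 3 SD of noise, on plates passing a quality check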;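 also: median bead fluorescence of bound FAM aptamer so fluorescent compounds give negative values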
# Target sequence (P25098 whole entry, looked up): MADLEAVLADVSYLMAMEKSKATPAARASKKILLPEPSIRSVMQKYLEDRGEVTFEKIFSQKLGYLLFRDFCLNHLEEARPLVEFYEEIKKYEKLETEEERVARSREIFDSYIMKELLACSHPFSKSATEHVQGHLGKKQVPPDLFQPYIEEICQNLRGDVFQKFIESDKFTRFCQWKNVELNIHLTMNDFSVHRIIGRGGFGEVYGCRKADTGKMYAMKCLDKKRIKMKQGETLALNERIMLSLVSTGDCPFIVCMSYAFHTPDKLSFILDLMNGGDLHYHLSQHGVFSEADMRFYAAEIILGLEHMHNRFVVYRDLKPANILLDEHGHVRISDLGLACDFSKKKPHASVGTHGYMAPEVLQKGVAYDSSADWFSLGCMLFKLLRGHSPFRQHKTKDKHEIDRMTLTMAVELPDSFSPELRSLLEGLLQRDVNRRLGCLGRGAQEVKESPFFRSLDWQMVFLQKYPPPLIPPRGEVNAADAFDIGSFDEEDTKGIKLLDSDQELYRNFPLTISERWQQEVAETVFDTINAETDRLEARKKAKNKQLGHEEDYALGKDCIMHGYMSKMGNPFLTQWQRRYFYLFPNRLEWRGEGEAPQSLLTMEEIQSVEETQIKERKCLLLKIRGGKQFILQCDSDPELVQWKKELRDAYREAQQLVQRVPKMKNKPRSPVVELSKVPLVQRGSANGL
# MEKK3 PB1 HTS – MEKK3-MEK5 PB1 interaction, increase or decrease; bead-based flow cytometry, Alexa488-MEK5 binding to MEKK3; actives lie on both sides; 0 = blocked by unlabeled MEK5, 100 = vehicle; hit rate 1.4% among 290,000; Q99759; binding response (% of control), % at 10 µM;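 active = binding response more than 3 SD above or below the average of its plate-row segment, actives on both sides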;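 also: Alexa488 bead fluorescence after subtracting the streptavidin-only scavenger bead signal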
# MEKK2 WT-MEK5 – raises or lowers MEK5 binding to wildtype human MEKK2 PB1 domain | binding response (% of control), % at 10 µM | Q9Y2U5 | bead flow cytometry, Alexa488-MEK5 binding to MEKK2 WT; actives lie on both sides | AID 1531 | hit rate 1.1% among 290,000; in the data active = binding response below about 67% or above about 130%
# MEKK2 mut-MEK5 – signal of MEK5 binding to mutant human MEKK2 PB1 domain | bead flow cytometry, Alexa488-MEK5 binding to MEKK2 mutant | percent response, % at 10 µM | hit rate 0.35% among 290,000; in the data active = percent response above about 24%, passing the limit was not always enough
# MEKK2wt confirm – raises or lowers MEK5 binding to wildtype human MEKK2, retest; hit rate 2.4% among 5,900; bead flow cytometry, Alexa488-MEK5 binding to MEKK2 WT; actives lie on both sides; binding response (% of control), % at 10 µM; shares compounds with MEKK3 PB1 HTS; in the data active = binding response below about 16% or above about 210%; inactive = in between
# MEKK2mut confirm – signal of MEK5 binding to mutant human MEKK2, retest. hit rate 2% among 5,900. bead flow cytometry, Alexa488-MEK5 binding to MEKK2 mutant. percent response, % at 10 µM. shares compounds with MEKK3 PB1 HTS; in the data active = percent response mostly above about 71%, no sharp cut-off; inactive = mostly below about 38%;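 also: higher means compound restores mutant binding toward wildtype level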
# MEKK3-MEK5 inh – confirmation of inhibitors of MEK5 binding to human MEKK3 | AID 1894 | bead flow cytometry, Alexa488-MEK5 binding to MEKK3; hits give low values | shares compounds with MEKK3 PB1 HTS | binding response (% of control), % at 10 µM | hit rate 1.8% among 5,900;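 active = binding response below 72% of control, or above a set upper limit, though filed actives all read lower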;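 also: 100% = DMSO only wells and 0% = binding blocked by excess unlabeled MEK5; lower values mean stronger disruption of MEK5 binding to MEKK3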
# * marks the source's active call; other numbers are inactive results; x = not tested or not shown; [ ] = another dose, or the depositor's remark. Most compounds without a hit are left out; they make up all but 2.5% or so of the library.
SMILES,GRK2 inh,MEKK3 PB1 HTS,MEKK2 WT-MEK5,MEKK2 mut-MEK5,MEKK2wt confirm,MEKK2mut confirm,MEKK3-MEK5 inh
CCOC(=O)c1cc(-c2ccccc2)sc1NC(=O)C(C)N1C(=O)c2ccccc2C1=O (stereo not drawn),1,136*,105,0,97,-3,106
Cn1c(N)c(C(=O)COC(=O)/C=C/c2cccc(F)c2)c(=O)n(C)c1=O,0,x,x,x,x,x,x
CCN1CCN(Cc2ccc(NC(=O)c3ccc(C)c(NC(=O)c4cccc(-c5cn[nH]c(=O)c5)c4)c3)cc2C(F)(F)F)CC1,0,108,169*,29*,143,20,99
CC(=O)NS(=O)(=O)c1ccc(NC(=O)c2ccc(-n3nc(C)cc3C)cc2)cc1,0,105,103,2,x,x,x
CN(C)c1ccc(/C=C2\SC(=S)N(Nc3ncc(C(F)(F)F)cc3Cl)C2=O)cc1,0,97,305*,309*,34,-35,56*
Fc1ccccc1Nc1nc(Cl)nc(Cl)n1,2,101,97,1,x,x,x
CC[n+]1c(/C=C/N(C)c2ccccc2)oc2ccccc21,0,72*[inhibitor],99,-1,103,3,103
c1ccc(-n2nnnc2Oc2cccc3cccnc23)cc1,0,0.0*[inhibitor],-8.0*[inhibitor],-25,97,-5,103
COc1ccc2c3c(cccc13)C(=O)N(O)C2=O,4,112,113,0,x,x,x
O=C(CSCC(=O)NC1CCCC1)Nc1ccccc1,0,128*,106,1,97,-3,100
Fc1ccc(-c2cc3nc(-c4ccccc4)cc(N4CCN(CCN5CCOCC5)CC4)n3n2)cc1,x,100,127,9,x,x,x
Cc1cc(N/N=C/c2ccccc2Br)nc2ccccc12,4,99,144*,22,136,13,104
COc1ccc(CNC(=O)C(c2ccncc2)N(C(=O)Cc2cccs2)c2ccc(C)cc2)cc1 (stereo not drawn),0,81*[inhibitor],86,-11,107,10,104
Cc1cccc2sc(N(CCCN(C)C)C(=O)COc3ccc(Cl)cc3)nc12,0,105,191*,53*,168,28,106
O=C(CSc1n[nH]c(=O)n1Cc1ccco1)Nc1ccccc1,2,128*,123,23,69,-12,90
Clc1cccc(Nc2nc(-c3cccnc3)cs2)c1,0,x,154*,x,103,-1,102
CCOc1ccc(OCC(O)CNC2CCN(Cc3ccccc3)CC2)cc1 (stereo not drawn),0,105,128,23,x,x,x
COc1ccc(Nc2nc(-c3cccc([N+](=O)[O-])c3)nc3ccccc23)cc1,0,126,141*,3,107,-1,102
CN1CCN(c2ccc(Cl)cc2NC(=O)CCN2C(=O)c3ccccc3C2=O)CC1,0,108,171*,0,155,34,101
Cn1ncc2c(NNC(=O)c3ccccc3Cl)ncnc21,2,129*,100,-1,100,2,104
Cc1ccc(-c2nc3ccccc3o2)cc1NC(=O)c1ccc2c(c1)OCO2,1,97,97,-2,x,x,x
O=C(O)C(Cc1cc(Cl)ccc1Cl)Sc1nc2ccccc2[nH]1 (stereo not drawn),2,135*,129,25,98,-13,96
COC(=O)c1nnn(-c2ccsc2C(=O)OC)c1C(=O)OC,1,145*,123,5,101,-5,100
Cc1cc(C)n2nc(SCC(=O)N(CC(C)C)c3c(N)n(CC(C)C)c(=O)[nH]c3=O)nc2n1,1,109,102,-1,x,x,x
CCCc1nc(SCC(=O)Nc2nnc(CC)s2)c2c(C)c(C)sc2n1,0,122*,115,9,99,3,100
SMILES,GRK2 inh,MEKK3 PB1 HTS,MEKK2 WT-MEK5,MEKK2 mut-MEK5,MEKK2wt confirm,MEKK2mut confirm,MEKK3-MEK5 inh
COc1ccc(CNC(=O)CCS(=O)(=O)c2ccc3c(c2)NC(=O)C(C)S3)cc1 (stereo not drawn),23,106,101,8,x,x,x
Cc1nc2ccc(NC(=O)c3cnc(Cl)c(Cl)c3)cc2s1,2,106,107,7,x,x,x
O=C(c1cc2nc(C3CC3)cc(C(F)F)n2n1)N1CCOCC1,1,99,93,-6,x,x,x
CC1CCN(S(=O)(=O)c2ccc(S(=O)(=O)NCC(=O)C(C)(C)C)cc2)CC1,0,23*[inhibitor],32*[inhibitor],-22,96,-7,99
O=C(Nc1ccc(Cc2ccc(NC(=O)C3CC3)c(O)c2)cc1O)C1CC1,2,127*,119,6,113,7,103
C=CCNC(=O)CN(c1ccc(OC)cc1OC)S(C)(=O)=O,2,127*,123,7,98,-2,100
CC(=O)Nc1ccc(S(=O)(=O)NCc2ccc3[nH]c(C)cc3c2)cc1,0,80*[inhibitor],72*[inhibitor],-9,83,2,94
COc1ccc([C@@H]2Sc3cc(OC)ccc3N(CCN(C(C)C)C(C)C)C(=O)[C@H]2OC(C)=O)cc1,0,89,100,2,x,x,x
COc1ccc(CCC(=O)Nc2cc(Cl)ccc2N2CCN(C)CC2)cc1,0,101,117,25*,124,14,108
O=C1CCCC(O)=C1N=Nc1ccc2c(c1)OCO2,2,146*,108,1,103,1,100
CC(=O)c1ccc(NS(=O)(=O)c2ccc3ccccc3c2)cc1,1,73*[inhibitor],95,-1,106,2,99
CC1CN(C(=O)COC(=O)[C@@H](NC(=O)c2ccccc2Cl)C(C)C)CC(C)O1 (stereo partly drawn),0,x,x,x,x,x,x
COC(=O)C1CCN(C(=O)c2oc3c(Cl)cc(C)cc3c2C)CC1,0,102,101,9,x,x,x
CCn1c(Cc2ccccc2)nnc1SCC(=O)Nc1ccc(OC)cc1,2,44*[inhibitor],56,3,106,5,103
CCOC(=O)c1ccc(NC(=O)CCc2nc(-c3ccccc3Cl)no2)cc1,1,105,103,0,x,x,x
CCN(C[C@H]1N[C@@](CC)(C(=O)OC)[C@H]2C(=O)N(Cc3ccccc3)C(=O)[C@@H]12)C(=O)c1ccc(C)cc1,0,x,x,x,x,x,x
Cc1nc(N2CCN(Cc3ccccc3)CC2)c(C#N)c2c1COC(C)(C)C2,1,79*[inhibitor],97,1,104,-1,100
CCN1C(=O)N(CC)C2C1N(C(C)=O)C(=O)N2C(C)=O (stereo not drawn),0,94,99,-3,x,x,x
Cc1nn(CC(=O)NCc2cccs2)c(=O)c2nn(-c3ccccc3)c(C)c12,10,100,102,-4,x,x,x
